Assay results published in PubChem BioAssay (NCI).
This is part of a sample that, as a whole, favours compounds with a hit. Of some 83,000 tested, about 20% had one in any assay.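 Assay: single dose, 48 h. Readout: percent growth (0 = no net growth; negative = cell death). Active: <10.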 Values without a mark were called inactive. Activity calls are given as the source filed them.

Key:
Assay in all cases: NCI-60 one-dose screen, 48 h (100 = growth as untreated, 0 = no growth, -100 = all killed)
Settings in all cases: 10 µM unless noted
HCT-15 colon = tested on: HCT-15 colon
HT29 colon = tested on: HT29 colon
SNB-75 CNS = tested on: SNB-75 CNS
SNB-19 CNS = tested on: SNB-19 CNS
U251 CNS = tested on: U251 CNS
PC-3 prostate = tested on: PC-3 prostate
SK-MEL-5 melanoma = tested on: SK-MEL-5 melanoma
UACC-62 melanoma = tested on: UACC-62 melanoma
LOX IMVI melanoma = tested on: LOX IMVI melanoma
SK-MEL-28 melanoma = tested on: SK-MEL-28 melanoma
SK-MEL-2 melanoma = tested on: SK-MEL-2 melanoma
EKVX NSCLC = tested on: EKVX NSCLC
SN12C renal = tested on: SN12C renal
UO-31 renal = tested on: UO-31 renal
TK-10 renal = tested on: TK-10 renal
ACHN renal = tested on: ACHN renal
CAKI-1 renal = tested on: CAKI-1 renal
A498 renal = tested on: A498 renal
CCRF-CEM leukemia = tested on: CCRF-CEM leukemia
MOLT-4 leukemia = tested on: MOLT-4 leukemia

Compound	growth (HCT-15 colon)	growth (HT29 colon)	growth (SNB-75 CNS)	growth (SNB-19 CNS) [%]	growth (U251 CNS)	growth (PC-3 prostate)	growth (SK-MEL-5 melanoma)	growth (UACC-62 melanoma)	growth (LOX IMVI melanoma)	growth (SK-MEL-28 melanoma)	growth (SK-MEL-2 melanoma)	growth (EKVX NSCLC) [%]	growth (SN12C renal)	growth (UO-31 renal)	growth (TK-10 renal)	growth (ACHN renal)	growth (CAKI-1 renal)	growth (A498 renal)	growth (CCRF-CEM leukemia) [%]	growth (MOLT-4 leukemia)
CN1CCN(c2ccc(-c3cnc4c(-c5csc6ccccc56)cnn4c3)cc2)CC1	-4.7% (active)	-40.4% (active)	-54.4% (active)	13.3	-87.3% (active)	-12.4% (active)	-100% (active)	-2.26% (active)	-91.2% (active)	-7.59% (active)	-32.8% (active)	22	0.637% (active)	-89.4% (active)	-18.7% (active)	-82.4% (active)	-13.9% (active)	-55.5% (active)	16.8	16.2%
COc1ccc(S(=O)(=O)n2cc(C3OC(c4cc(OC)c(OC)c(OC)c4)=NN3C(C)=O)c3ccccc32)cc1OC (stereo not given)	81.8%	110%	86%	85.7	97.7%	80.3%	76.4%	72.8%	78.4%	110%	95.5%	78.9	88%	58.2%	94.9%	85.3%	76.2%	117%	73.4	58.7%
CC(C)n1cnc2c(Nc3cccc(Cl)c3)nc(N[C@H]3CCCC[C@@H]3N)nc21	58.1%	11.3%	32.8%	59.7	57.3%	54.3%	53.3%	68.3%	45.2%	61.7%	78.3%	54.1	50.6%	31.7%	67.4%	29.9%	49.5%	94.9%	66.6	7.51% (active)
COc1ccc(S(=O)(=O)n2c3ccccc3n3ncc(-c4nnc(C)o4)c23)cc1	20.3%	11.2%	14.1%	23	31.6%	36.5%	21.3%	27.3%	36.8%	65.3%	67%	31.7	38.3%	44.8%	76.1%	45.7%	32.1%	-8.11% (active)	11.7	24.1%
O=C1/C(=C/c2ccc(F)cc2)Sc2c(Br)cccc21	75.8%	100%	87.7%	95.6	70.4%	70.4%	88.1%	55.7%	82%	110%	63.5%	87.9	62.7%	42%	111%	76.5%	81.5%	92.9%	86.2	81.5%
CC(=O)N1N=C(c2ccc(Nc3nc(Nc4ccc(F)cc4)nc(Nc4ccc(Cl)cc4)n3)cc2)CC1c1ccc(Cl)cc1 (stereo not given)	93.4%	106%	70.1%	83.5	94.7%	68.8%	105%	99%	89.8%	121%	109%	87.3	107%	56.8%	110%	83.1%	83%	88.9%	110	98.2%
Cc1cc(N2CCCC2)nc(N(CCCNc2ccnc3cc(Cl)ccc23)Cc2ccccn2)n1	32.3%	11.2%	77.4%	65.9	55.3%	52%	50.9%	79.8%	32.3%	69.8%	71.7%	66.2	52%	5.6% (active)	80.3%	80.8%	84.4%	42%	55	46.7%
Cc1ccc(-c2nc(N3CCN(C(=O)c4ccc(OC(F)(F)F)cc4)CC3)c3ccccc3n2)cc1	72.8%	88.9%	76.2%	88.4	86.1%	63.9%	81.5%	75.4%	89.4%	101%	102%	88.5	90.5%	53.7%	90.6%	89.5%	69.8%	63.7%	75.3	56.8%
